Test results as given in PubChem BioAssay (NCI).
Compounds without any hit were thinned out: in the full panel of roughly 83,000, 20% have a hit.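 48-hour exposure, single concentration, 96-well plates; percent growth endpoint where 0 means no net growth. Active: below 10.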 Values without a mark were called inactive. Calls of active or inactive are those of the source.

Tests used:
Assay in all cases: NCI-60 one-dose screen, 48 h (100 = growth as untreated, 0 = no growth, -100 = all killed)
Settings in all cases: 10 µM unless noted
NCI-H23 lung = tested on: NCI-H23 lung
NCI-H226 lung = tested on: NCI-H226 lung
NCI-H322M lung = tested on: NCI-H322M lung
HOP-62 NSCLC = tested on: HOP-62 NSCLC
NCI-H460 lung = tested on: NCI-H460 lung
A549/ATCC NSCLC = tested on: A549/ATCC NSCLC
786-0 renal = tested on: 786-0 renal
COLO 205 colon = tested on: COLO 205 colon
DU-145 prostate = tested on: DU-145 prostate
K-562 leukemia = tested on: K-562 leukemia
MALME-3M melanoma = tested on: MALME-3M melanoma
MDA-MB-231 breast = tested on: MDA-MB-231 breast
RXF 393 renal = tested on: RXF 393 renal
SF-268 CNS = tested on: SF-268 CNS
SF-295 CNS = tested on: SF-295 CNS
SF-539 CNS = tested on: SF-539 CNS
UACC-257 melanoma = tested on: UACC-257 melanoma
M14 melanoma = tested on: M14 melanoma
HCT-15 colon = tested on: HCT-15 colon
NCI-H522 lung = tested on: NCI-H522 lung

Compound	growth (NCI-H23 lung)	growth (NCI-H226 lung)	growth (NCI-H322M lung)	growth (HOP-62 NSCLC)	growth (NCI-H460 lung)	growth (A549/ATCC NSCLC) [%]	growth (786-0 renal)	growth (COLO 205 colon)	growth (DU-145 prostate)	growth (K-562 leukemia)	growth (MALME-3M melanoma)	growth (MDA-MB-231 breast)	growth (RXF 393 renal)	growth (SF-268 CNS)	growth (SF-295 CNS)	growth (SF-539 CNS)	growth (UACC-257 melanoma)	growth (M14 melanoma)	growth (HCT-15 colon)	growth (NCI-H522 lung)
COc1ccc(/C=C2\NC(=S)NC2=O)cc1	113%	100%	95.2%	83.5%	104%	107	109%	88.2%	118%	117%	77.5%	94.5%	126%	106%	119%	98.3%	106%	100%	93.5%	–
COc1ccc(/C=N/NC(=O)c2ccc(S(C)(=O)=O)cc2)cc1OC	102%	93.5%	92.1%	97.2%	109%	–	99.5%	107%	99.8%	80.9%	107%	106%	104%	102%	100%	105%	–	99.4%	102%	84.4%
O=C(C=C=Nc1ccccc1)C(=O)N=C=Cc1ccccc1	63.3%	67.7%	93.9%	90.5%	92.2%	79.8	79.3%	13.5%	40.2%	-18.8% (active)	-20.9% (active)	94.6%	-46% (active)	69.1%	99.3%	85.1%	43.3%	44.2%	11.4%	–
Cc1ccc2c(c1)O/C(=C\c1ccc([N+](=O)[O-])o1)C2=O	56.2%	78.9%	68.6%	69.6%	25.4%	55.4	5.37% (active)	-41.8% (active)	-1.53% (active)	2.06% (active)	-10.5% (active)	48.4%	-23.5% (active)	29.3%	94.3%	44.5%	68.3%	55.8%	4.4% (active)	–
C[n+]1ccc(Nc2ccc(NC(=O)c3ccc(Nc4cc[n+](C)c5ccc(N)cc45)cc3)cc2)cc1	104%	82.6%	146%	102%	82.6%	–	97%	92.8%	119%	88.5%	142%	97%	–	105%	72.7%	85.9%	–	103%	99.9%	109%
O=C(O)C(=O)O	15.2%	96.6%	95.2%	108%	111%	–	96.9%	108%	99.6%	116%	108%	102%	–	108%	110%	94.8%	–	109%	–	33.1%
CC(C)C/C(=N\NC(=O)c1ccncc1)c1cc(Cl)ccc1O	23.1%	50.5%	13.1%	30.6%	8.41% (active)	20.8	-1.16% (active)	13.9%	23.5%	9.61% (active)	21.7%	36.3%	40.2%	24.9%	19.2%	12%	6.11% (active)	2.19% (active)	23%	–
CCCCOc1ccc(C(C)(C)c2ccc(OCCCC)cc2)cc1	103%	104%	99.1%	102%	113%	–	91%	121%	107%	–	98.7%	111%	125%	115%	–	92.1%	–	104%	107%	92.3%
Nc1nc(Cl)c2[nH]cnc2n1	87%	101%	93.1%	95.2%	86.9%	–	96.8%	103%	119%	118%	94.4%	111%	–	101%	93.7%	97.4%	–	97.7%	103%	96.2%
ClC1=C(Cl)C(Cl)=C(Cl)C1=Cc1ccc(Cl)cc1	33.1%	87.7%	107%	47.4%	-63.4% (active)	–	-43% (active)	13.5%	-75.4% (active)	-0.422% (active)	-2.75% (active)	14.3%	20.5%	-69.3% (active)	34.2%	91.2%	–	-47.6% (active)	66.5%	27.5%
CO[C@H]1/C=C/O[C@@]2(C)Oc3c(C)c(O)c4c(O)c(c(/C=N/N5C(C)CN(Cc6ccccc6)CC5C)c(O)c4c3C2=O)NC(=O)/C(C)=C\C=C\[C@H](C)[C@H](O)[C@@H](C)[C@@H](O)[C@@H](C)[C@H](OC(C)=O)[C@@H]1C (some centres not stated)	14.7%	68.1%	121%	89.1%	54.9%	–	68.7%	80.1%	81.6%	203%	108%	102%	–	92.6%	41.1%	85.8%	117%	89.9%	–	-12.5% (active)
CCCCC(C#N)C(N)=O (configuration not stated)	105%	102%	110%	99%	111%	–	96.4%	124%	104%	–	107%	104%	121%	114%	–	96.9%	–	104%	105%	96.7%
Cc1cc(C(C)(C)c2cc(C)c(O)c(CN(C)C)c2)cc(CN(C)C)c1O	105%	96.5%	70.7%	99.8%	101%	97.7	73.1%	89%	97.1%	76.6%	57.7%	59.5%	61.5%	101%	100%	80.3%	85%	77.7%	–	–
CC(=O)Oc1ccc(C23c4ccccc4C2(OC(C)=O)c2cc(OC(C)=O)ccc23)cc1 (configuration not stated)	96.2%	140%	107%	53.1%	88.7%	97	69.3%	95.5%	103%	63.4%	137%	73.9%	93.5%	94.3%	96.9%	100%	105%	104%	65.8%	–
CC(=O)Oc1c(C)c(OC(C)=O)c2c(c1C(C)=O)OC1CC(=O)C(C(C)=O)=C(O)C21C (configuration not stated)	90.9%	104%	105%	89.2%	94.9%	99	94.8%	118%	112%	73.3%	96.9%	106%	132%	122%	92%	98.6%	115%	96%	94.8%	–
C=CCCCCCCCCC(=O)[O][Sn]([CH2]CCC)([CH2]CCC)[CH2]CCC	-86.2% (active)	-52.7% (active)	-88.7% (active)	-94.7% (active)	-83.3% (active)	–	-96% (active)	-86% (active)	-95.2% (active)	-16.8% (active)	-79.8% (active)	-81.7% (active)	-97.3% (active)	-97.3% (active)	-85.4% (active)	-84.1% (active)	–	-91.1% (active)	-73.3% (active)	-53% (active)
Fc1ccc(-c2nnc(-c3c(-c4ccc(F)cc4)nc4ncccn34)o2)cc1	98.2%	113%	–	105%	111%	96	93.1%	104%	103%	89.3%	121%	122%	97.8%	–	93%	94.4%	107%	112%	–	89.1%
